In all, about 68,000 sequences were measured (“fluorescence intensity (a.u.)”: median about 9,100, highest 2% from about 16,000 on). The list comes from a sample in which the highest values are over-represented; it also holds similar and randomly drawn sequences.

OsWRKY34, sequence (Q0JBA9 entry or part of it): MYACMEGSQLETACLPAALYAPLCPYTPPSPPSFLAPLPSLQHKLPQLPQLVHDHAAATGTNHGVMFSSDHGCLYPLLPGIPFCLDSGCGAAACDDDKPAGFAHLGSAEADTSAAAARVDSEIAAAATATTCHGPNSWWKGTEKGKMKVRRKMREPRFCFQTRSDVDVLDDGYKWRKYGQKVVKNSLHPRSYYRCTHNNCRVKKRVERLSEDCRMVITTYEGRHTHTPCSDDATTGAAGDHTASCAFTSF

For the assay, the target named is OsWRKY34 (Oryza sativa, UniProt Q0JBA9 1-250). Kind of assay: protein-binding microarray (RPBM); PBS, 2% BSA, 51.3 ng/ul salmon testes DNA, 50 uM zinc acetate, 200 nM TF, 25 C, 1 h; high values mean tight binding. As to conditions: protein: recombinant; tags: N-terminal polyhistidine and DsRed monomer fusion (pET32a); label: CyDye5-dUTP incorporated in the synthesized complementary strand; 3' TTTTT single-stranded linker to array surface; dsDNA, one strand shown. The method in brief:
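Using Ni–NTA, transcription factors fused N-terminally to polyhistidine and DsRed were purified after expression in E. coli BL21-CodonPlus. These were incubated at 200 nM with a blocked, double-stranded custom Agilent array for 1 h at 25 °C in a buffer containing 50 µM zinc acetate, and the array was washed. The binding signal is per-feature fluorescence intensity (arbitrary units) on an Axon 4000B scanner.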
With “ATAGTTGTTTTGCCTACCCCACCCATGCCGAAGATGGACACGGAGTCACCTAGTGCAG”, the binding signal was 8790 fluorescence intensity (a.u.).

As for “GCTAAATACCAGCGAAGCAGTCGCCCGCGCAAACGCGCGCCGGAGTCACCTAGTGCAG”, the binding signal was 8220 fluorescence intensity (a.u.).

Turning to “TTTCATGTTCGTGAAAATTATACATTTTATATGCGCCTTTCGGAGTCACCTAGTGCAG”, the binding signal was 8720 fluorescence intensity (a.u.).

In the case of “TACACCGTCCCAACCGGCTTTGTTTGACTTGTCCGACCAGCGGAGTCACCTAGTGCAG”, the binding signal is 8330 fluorescence intensity (a.u.).

“GATCGAATCGAATAGAGTACATTCTCTACAGGGGAGGGGACGGAGTCACCTAGTGCAG”: the binding signal is 9760 fluorescence intensity (a.u.).

Take “GGCGGCGGCGGCGGGGCGGCGTGGCGCCGAGGGAGGGGAACGGAGTCACCTAGTGCAG”: the binding signal was 12500 fluorescence intensity (a.u.).

Regarding “GCCGCCGCCCGCCGCCGCCGAGACCGACCCGACCACGATGCGGAGTCACCTAGTGCAG”, the binding signal was 8960 fluorescence intensity (a.u.).

Regarding “CCATTTGTCCACCACCACCTCCACCACCTGACACGTCGTCCGGAGTCACCTAGTGCAG”, the binding signal is 8050 fluorescence intensity (a.u.).

“CACGCCATTAAGCTTTTTTTATATACATATAGTCAATGTTCGGAGTCACCTAGTGCAG”: the binding signal was 9130 fluorescence intensity (a.u.).

Take “GAATTGATCTCATGCATGCCAACCCTTCTAGCAATCTATCCGGAGTCACCTAGTGCAG”: the binding signal was 9310 fluorescence intensity (a.u.).

Consider “AACAGTTGACGCAGGTGGCAGAGTTGCTAGTTCTTGCCCTCGGAGTCACCTAGTGCAG”, for which the binding signal is 61500 fluorescence intensity (a.u.).

With “TTTACAGTTGATTTTGACGGGTTTGTTGGCGAGGATTTTTCGGAGTCACCTAGTGCAG”, the binding signal is 9360 fluorescence intensity (a.u.).

Take “ATTGTCCATGATGTTCTTCCTTTTCTTTTTCGTTGTCAAACGGAGTCACCTAGTGCAG”: the binding signal is 10300 fluorescence intensity (a.u.).

Turning to “CGCCGCCTCCGCTCCACTCTCCTCGCCGTCGCCGGTCCTCCGGAGTCACCTAGTGCAG”, the binding signal is 11500 fluorescence intensity (a.u.).

For the sequence “GAGGTTAGCTCGCCTCTGATTGGGTTGGTTGGGTGGTCGGCGGAGTCACCTAGTGCAG”, the binding signal is 10100 fluorescence intensity (a.u.).

On to “ACATTAACTAAATGGTGGAGGGCAGGGGTTCGTCTTTCTTCGGAGTCACCTAGTGCAG”, for which the binding signal is 13600 fluorescence intensity (a.u.).

Consider “TGATATGTTGGTGAATGGTAATTTTTTGGGTTGATATATTCGGAGTCACCTAGTGCAG”, for which the binding signal was 11200 fluorescence intensity (a.u.).

Take “ATCCATCCATCTATTCGCTTCCCTTTCCTTGCACCTCTGCCGGAGTCACCTAGTGCAG”: the binding signal is 9050 fluorescence intensity (a.u.).

Consider “CCAGAACGGCCGGTCAACGGCACCGTTGACCGTATGAGGGCGGAGTCACCTAGTGCAG”, for which the binding signal was 52400 fluorescence intensity (a.u.).

“TTTGTTGGTGTTATGTTGACTTTTTTTTGGGAACATTACTCGGAGTCACCTAGTGCAG”: the binding signal was 17400 fluorescence intensity (a.u.).

For the sequence “GATGGCTACCTAGCTGACACGCAACGCCGGCCTCCGGATCCGGAGTCACCTAGTGCAG”, the binding signal was 10600 fluorescence intensity (a.u.).

As for “TTACTATACTATTAATATCTGATCACACCTGTCATACACACGGAGTCACCTAGTGCAG”, the binding signal is 9710 fluorescence intensity (a.u.).

Consider “ACTCTTATTGTCTTCACGTTGTCTTATCAGCCACGATCAACGGAGTCACCTAGTGCAG”, for which the binding signal was 17900 fluorescence intensity (a.u.).

With “TCCTCTTCTTTTCTCTCCCTCCGCCACTCGACGCCCAACCCGGAGTCACCTAGTGCAG”, the binding signal is 9310 fluorescence intensity (a.u.).

On to “GGTTTGGAGGCGGAGGTGGCGCTGGAGGAGGCGGCGGTCTCGGAGTCACCTAGTGCAG”, for which the binding signal is 9970 fluorescence intensity (a.u.).

On to “AGCATCCGAATCCGGCCACCTCATCATCTCGCCTCGCTTCCGGAGTCACCTAGTGCAG”, for which the binding signal is 16900 fluorescence intensity (a.u.).

In the case of “CAGATGGTCTGGTGGTCGGCGGAGGTCCCGGCGCGCGCGTCGGAGTCACCTAGTGCAG”, the binding signal is 8360 fluorescence intensity (a.u.).

In the case of “CATCTGATCGGCATCGGCATCGTCCTCGTCCTCGGCATCACGGAGTCACCTAGTGCAG”, the binding signal was 9990 fluorescence intensity (a.u.).

As to “ACTAGTTGAAGGAGTTGGGGCTATAAATGGGTGGTGCTATCGGAGTCACCTAGTGCAG”, the binding signal is 10900 fluorescence intensity (a.u.).

As for “TGGCAGGGTTGCATGGTTCTGGAGGGCGGGCTGTTATATTCGGAGTCACCTAGTGCAG”, the binding signal was 13500 fluorescence intensity (a.u.).

“AGATGCCTCGTGCTAGGTTTGATTGGTTGGTTGGTTGGTACGGAGTCACCTAGTGCAG”: the binding signal is 19400 fluorescence intensity (a.u.).

“GTCTCCGCCATCGTTGTCGCCGTCGCCTCGCGCCACCACGCGGAGTCACCTAGTGCAG”: the binding signal is 8230 fluorescence intensity (a.u.).

As for “GGCCTTGTTCGGTTGGTCCGGGAATGACTGGGGTTGGGCTCGGAGTCACCTAGTGCAG”, the binding signal is 9210 fluorescence intensity (a.u.).

Turning to “TCTTCCTCATGCGATTTGGTTGGTTGGTTTGACGCTACACCGGAGTCACCTAGTGCAG”, the binding signal was 13600 fluorescence intensity (a.u.).

Take “TCGGCCCGAGCGGTGGCGGTGGCGGTGGCGGAGGAGGAGGCGGAGTCACCTAGTGCAG”: the binding signal is 10100 fluorescence intensity (a.u.).

Take “GTGCAGTTTATACATTAACATGTTAATCCCACTTTACTACCGGAGTCACCTAGTGCAG”: the binding signal was 10300 fluorescence intensity (a.u.).

As to “ATACTACCTCCGTTTTTTAATAGATGACGTCGTTGACTTTCGGAGTCACCTAGTGCAG”, the binding signal was 14600 fluorescence intensity (a.u.).

Take “TTTCTTAGCTATGTCCTAATTTATTACTGTGCATGTTTCTCGGAGTCACCTAGTGCAG”: the binding signal was 10900 fluorescence intensity (a.u.).

With “TTATTGTTTTTATTGTCTTTTTTTCTTTATATTTCCAAAACGGAGTCACCTAGTGCAG”, the binding signal was 11400 fluorescence intensity (a.u.).

Take “AGGCGGCGGGGTGGCGGTGGTGGTGGTGGTGGTGGTGATGCGGAGTCACCTAGTGCAG”: the binding signal was 19000 fluorescence intensity (a.u.).

Consider “CTAGCTCACACACAATTGCATACACCTAGCTCAAAAGCCTCGGAGTCACCTAGTGCAG”, for which the binding signal is 9080 fluorescence intensity (a.u.).

Consider “TGTCTTTATTAAGTGCAAATGTATTTGGATTCCAACCCTTCGGAGTCACCTAGTGCAG”, for which the binding signal is 8180 fluorescence intensity (a.u.).

On to “TTTGTGTCACTTTTAAACATGTTCACGTCATTATTTTAGTCGGAGTCACCTAGTGCAG”, for which the binding signal is 9290 fluorescence intensity (a.u.).

As for “CTGCTCTTTCTTCTCTCTGCATTCCATTTCATTACTGCCTCGGAGTCACCTAGTGCAG”, the binding signal is 11000 fluorescence intensity (a.u.).

(Values after PMC7819943, “Rice protein-binding microarrays: a tool to detect cis-acting elements near promoter regions in rice”.)
